In the supplement of paper PMC12024424:
Structures can show the parent of a compound that is named as a salt.

The molecules below were run on Staphylococcus aureus Sa2 (MRSA, cystic fibrosis isolate) (assay: growth reduction vs untreated control (OD550); higher = stronger antibacterial activity). Conditions: 0.1 mM; 24 h.
Procedure: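 Single-dose screen of the MedChem Express Drug Repurposing Library (0.1 mM, 1% DMSO) against planktonic MRSA S. aureus Sa2 (CF isolate) in TSB in 96-well plates, 37 °C aerobic, 24 h. Assays were run in triplicate and repeated twice.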

Compound | growth reduction [%]
O=C(Nc1ccc(F)cc1)c1cnc(SCc2cc(OC(F)(F)F)ccc2B(O)O)nc1 | 100
CC(C)/N=c1\cc2n(-c3ccc(Cl)cc3)c3ccccc3nc-2cc1Nc1ccc(Cl)cc1 [Clofazimine] | 100
CC(C)(C)c1cc(C(C)(C)C)c(NC(=O)c2c[nH]c3ccccc3c2=O)cc1O [Ivacaftor] | 95.3
CCCCc1nc(-c2ccc(OCCCN(CC)CC)cc2)cn1-c1ccc(Oc2ccc(Cl)cc2)cc1 [Azeliragon] | 100
COCCNCc1ccc(-c2cc3nccc(Oc4ccc(NC(=O)C5(C(=O)Nc6ccc(F)cc6)CC5)cc4F)c3s2)nc1 [Sitravatinib] | 100
C=CCc1ccc(O)c(-c2cc(CC=C)ccc2O)c1 [Magnolol] | 100
CC(C)COc1ccc(CNC(=O)N(Cc2ccc(F)cc2)C2CCN(C)CC2)cc1 [Pimavanserin tartrate] | 100
Cc1cccc(/C=N/Nc2cc(N3CCOCC3)nc(OCCc3ccccn3)n2)c1 [Apilimod (mesylate)] | 97.4
Cc1nc(C(=O)NCC(=O)O)c(O)c2ccc(Oc3ccccc3)cc12 [Roxadustat] | 99.9
O=C(O)C1(c2ccc(-c3ccc(Cl)c(Cl)c3)c(F)c2)CC1 [Itanapraced] | 100
COc1cc(F)c(F)c(Nc2ccc(I)cc2F)c1NS(=O)(=O)C1(C[C@H](O)CO)CC1 [Refametinib] | 100
CCCCCCCCCCCCCCCCCCOP(=O)([O-])OC1CC[N+](C)(C)CC1 [Perifosine] | 96.9
Nc1ccc2cc3ccc(N)cc3nc2c1 [Proflavine (hemisulfate)] | 100
